The source of these data is PubChem BioAssay.

Experiment [1] is described as follows: optical density shifts of acrAB sulA E. coli – strain DRC41, OD650, 48 h, E. coli filamentation inducer project, primary screen (AID 1152).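 Further: E. coli MC1000 strain DRC41 lacking acrAB efflux pump and sulA.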 The settings on record: higher = more signal, called active from +8 up or from −8 down.
Experiment [2] in a line: probe aLefty1 binding on compound microarray – biochemical, small-molecule microarray, 635/667 nm fluorescence, primary screen (AID 1153).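 Further: score merges spot fluorescence with signal-to-noise ratio from the scanned slide images.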 The settings on record: higher = more signal.
Experiment [3] in a line: plasmodial surface anion channel blockers, osmotic lysis – cell-based, P. falciparum Indochina, OD700, 1 h, primary screen (AID 1154). The settings on record: P. falciparum Indochina infected RBC osmotic lysis, higher = more signal, called active from +8 up or from −8 down.
A short description of experiment [4]: plasmodial surface anion channel blockers, osmotic lysis – cell-based, P. falciparum Indochina, OD700, 2 h, primary screen (AID 1155).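 Further: lysis reports solute entry through the parasite surface anion channel PSAC.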 Conditions: P. falciparum Indochina infected erythrocytes, higher = more signal, called active from +8 up or from −8 down.
The nature of experiment [5]: changes in parasitized red cell lysis, either direction – P. falciparum Indochina, OD700, 3 h, PSAC antagonist project, primary screen (AID 1156). The settings on record: P. falciparum-infected erythrocytes, osmotic lysis, higher = more signal, called active from +8 up or from −8 down.
A short description of experiment [6]: plasmodial surface anion channel blockers, osmotic lysis – cell-based, P. falciparum Indochina, OD700, 18 h, primary screen (AID 1157). The settings on record: P. falciparum Indochina infected erythrocytes, osmotic lysis OD700, 18 h; higher = more signal, called active from +8 up or from −8 down.
The nature of experiment [7]: S6 kinase pathway phospho-S6 level changes – cell-based, A549, cytoblot, luminescence, serum-stimulated, primary screen (AID 1158).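 Further: serum-stimulated A549 lung adenocarcinoma cells; signal is phosphorylated S6 detected by cytoblot immunostaining with HRP secondary.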 The settings on record: 5 h, higher = more signal.
Experiment [8] deals with NADPH oxidase 2 (Homo sapiens) (UniProt P04839). Put plainly: compounds shifting NOX2 Amplex Red fluorescence – cell-based, HEK293-NOX2, PMA-stimulated, NOX inhibitor project, primary screen (AID 1159). Further: test concentration not given here. Conditions: 45 min, higher = more signal, called active from +8 up or from −8 down.
Chain of NADPH oxidase 2 (Homo sapiens) (P04839 whole entry, looked up): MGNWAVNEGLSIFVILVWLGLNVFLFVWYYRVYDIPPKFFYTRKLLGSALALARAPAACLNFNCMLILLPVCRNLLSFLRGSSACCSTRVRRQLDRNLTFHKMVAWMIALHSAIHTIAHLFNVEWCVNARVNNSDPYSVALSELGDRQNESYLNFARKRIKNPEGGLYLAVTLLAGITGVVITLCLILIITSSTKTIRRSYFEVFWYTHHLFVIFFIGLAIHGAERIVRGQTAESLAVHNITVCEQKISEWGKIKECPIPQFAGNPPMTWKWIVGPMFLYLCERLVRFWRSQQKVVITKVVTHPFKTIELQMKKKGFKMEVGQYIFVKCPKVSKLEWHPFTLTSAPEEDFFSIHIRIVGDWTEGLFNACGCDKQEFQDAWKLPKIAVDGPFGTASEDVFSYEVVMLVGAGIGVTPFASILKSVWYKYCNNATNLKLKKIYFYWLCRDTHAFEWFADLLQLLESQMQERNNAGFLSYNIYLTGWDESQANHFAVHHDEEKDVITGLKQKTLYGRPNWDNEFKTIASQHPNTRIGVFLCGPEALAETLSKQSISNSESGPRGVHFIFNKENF
The target of experiment [9] is NADPH oxidase 4 (Homo sapiens) (UniProt Q9NPH5). In words: compounds shifting NOX4 Amplex Red fluorescence – cell-based, HEK293-NOX4, tetracycline-induced, NOX inhibitor project, primary screen (AID 1160). The settings on record: HEK293-NOX4, Amplex Red H2O2 fluorescence, 45 min; higher = more signal, called active from +8 up or from −8 down.
Chain of NADPH oxidase 4 (Homo sapiens) (Q9NPH5 whole entry, looked up): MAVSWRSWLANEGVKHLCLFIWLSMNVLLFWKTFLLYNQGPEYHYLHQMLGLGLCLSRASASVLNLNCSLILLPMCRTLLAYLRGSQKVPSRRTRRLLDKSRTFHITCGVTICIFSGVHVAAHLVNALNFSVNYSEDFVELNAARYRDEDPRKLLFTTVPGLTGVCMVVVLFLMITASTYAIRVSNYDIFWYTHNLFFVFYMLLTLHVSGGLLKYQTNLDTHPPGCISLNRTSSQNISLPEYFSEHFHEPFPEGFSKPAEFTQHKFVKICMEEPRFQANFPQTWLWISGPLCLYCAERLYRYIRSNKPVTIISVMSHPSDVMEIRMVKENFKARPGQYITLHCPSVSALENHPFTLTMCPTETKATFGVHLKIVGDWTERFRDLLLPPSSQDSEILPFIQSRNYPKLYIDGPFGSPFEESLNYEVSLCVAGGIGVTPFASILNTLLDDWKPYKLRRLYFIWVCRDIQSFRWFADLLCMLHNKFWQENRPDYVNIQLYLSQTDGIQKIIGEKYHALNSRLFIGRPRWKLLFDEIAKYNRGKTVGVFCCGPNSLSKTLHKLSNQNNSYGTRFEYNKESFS
For experiment [10], the target named is NADPH oxidase 5 (Homo sapiens) (UniProt Q96PH1). In words: compounds shifting NOX5 Amplex Red fluorescence – cell-based, HEK293-NOX5, NOX inhibitor project, primary screen (AID 1161). Conditions: HEK293-NOX5, ionomycin, 45 min, higher = more signal.
Chain of NADPH oxidase 5 (Homo sapiens) (Q96PH1 whole entry, looked up): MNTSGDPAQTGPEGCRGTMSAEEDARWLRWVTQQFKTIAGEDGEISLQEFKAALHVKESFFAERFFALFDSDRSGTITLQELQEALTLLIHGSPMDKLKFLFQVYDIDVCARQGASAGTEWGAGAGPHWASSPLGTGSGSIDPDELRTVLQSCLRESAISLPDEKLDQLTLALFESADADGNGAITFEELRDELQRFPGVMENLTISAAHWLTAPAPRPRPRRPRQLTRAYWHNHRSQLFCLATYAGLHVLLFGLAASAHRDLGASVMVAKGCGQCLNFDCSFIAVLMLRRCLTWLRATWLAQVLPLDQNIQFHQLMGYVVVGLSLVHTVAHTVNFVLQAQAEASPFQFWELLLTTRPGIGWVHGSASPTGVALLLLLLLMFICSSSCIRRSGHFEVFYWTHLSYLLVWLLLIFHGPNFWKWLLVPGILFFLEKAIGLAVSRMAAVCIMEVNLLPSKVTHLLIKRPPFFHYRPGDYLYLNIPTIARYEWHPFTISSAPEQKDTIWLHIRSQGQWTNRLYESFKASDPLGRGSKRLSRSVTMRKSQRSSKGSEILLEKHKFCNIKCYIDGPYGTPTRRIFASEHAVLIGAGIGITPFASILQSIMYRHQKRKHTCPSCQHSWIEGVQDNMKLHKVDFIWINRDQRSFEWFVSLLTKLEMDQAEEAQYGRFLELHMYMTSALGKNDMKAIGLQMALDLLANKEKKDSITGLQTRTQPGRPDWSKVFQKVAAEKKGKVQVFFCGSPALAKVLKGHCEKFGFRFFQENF
The nature of experiment [11]: compound effects on lung adenocarcinoma cell viability – A549, calcein-AM fluorescence, 48 h, basal, profiling panel (AID 1162). Further: test concentration not given here. The settings on record: higher = more signal.
Experiment [12] is described as follows: compound effects on differentiated 3T3-L1 adipocyte viability – cell-based, 3T3-L1 adipocytes, calcein-AM fluorescence, 48 h, basal, profiling panel (AID 1163). Further: test concentration not given here. Conditions: 3T3-L1 adipocytes viability, higher = more signal.
Experiment [13] is described as follows: compound effects on hepatocellular carcinoma cell viability – HepG2, calcein-AM fluorescence, 48 h, basal, profiling panel (AID 1164). Further: test concentration not given here. The settings on record: higher = more signal.
Experiment [14] can be described thus: compound effects on multiple myeloma cell viability – MM1S, calcein-AM fluorescence, 48 h, basal, profiling panel (AID 1165). Further: test concentration not given here. Conditions: higher = more signal.
Experiment [15] can be described thus: calcein-AM signal in unstimulated myeloma cells – cell-based, calcein-AM fluorescence, 48 h, PK04 Diversity Set, profiling panel (AID 1166).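 Further: cells grown under basal conditions without added stimulus; test concentration not given here.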 Conditions: RPMI8226 myeloma viability, higher = more signal.
Experiment [16] is described as follows: JC-1 mitochondrial signal, unstimulated HepG2 cells – cell-based, JC-1 fluorescence, 24 h, 100 nL compound, profiling panel (AID 1167). Further: test concentration not given here. Conditions: HepG2 mitochondrial potential, higher = more signal.
The nature of experiment [17]: JC-1 mitochondrial signal, unstimulated adipocytes – cell-based, JC-1 fluorescence, 3T3-L1 adipocytes, 24 h, 100 nL compound, profiling panel (AID 1168). Further: test concentration not given here. Conditions: JC-1 mitochondrial fluorescence, higher = more signal, called active from +8 up or from −8 down.
The nature of experiment [18]: JC-1 mitochondrial signal, unstimulated myeloma cells – cell-based, JC-1 fluorescence, RPMI8226, 24 h, 100 nL compound, profiling panel (AID 1169). Further: test concentration not given here. Conditions: JC-1 mitochondrial potential fluorescence, higher = more signal.
A short description of experiment [19]: JC-1 mitochondrial signal, unstimulated MM1S myeloma – cell-based, JC-1 fluorescence, 24 h, 100 nL compound, profiling panel (AID 1170). Further: test concentration not given here. The settings on record: MM1S mitochondrial potential, higher = more signal.
Experiment [20] can be described thus: resazurin metabolic signal in A549 cells – cell-based, resazurin fluorescence, 24 h, PK04 Diversity Set, profiling panel (AID 1171). Further: test concentration not given here. Conditions: A549 viability, higher = more signal, called active from +8 up or from −8 down.

Active and inactive are the calls of the source.

Turning to `C=C(C)[C@@H]1CC=C(C(O)C2C=CC3C(=O)N(c4ccccc4)C(=O)C3N2Nc2ccc(C#N)cc2)CC1` (stereo not given in full), the z-score is -2.24 (inactive) in experiment [1]; 9.15 (active) in experiment [3]; 3.26 (inactive) in experiment [4]; 0.625 (inactive) in experiment [5]; 2.49 (inactive) in experiment [6]; -0.66 in experiment [7]. Moreover, the z-score is -1.94 (inactive) in [8]; -3.56 (inactive) in [9]; -2.27 in experiment [10]; -0.391 in [11]; -0.575 in experiment [12]; 0.166 in experiment [13]. For the same molecule, the z-score is -0.331 in [14]; 0.0001 in experiment [15]; -2.47 in experiment [16]; -2.61 (inactive) in experiment [17]; -0.671 in [18]; -0.641 in experiment [19]. Moreover, the z-score in experiment [20] was -0.31 (inactive). Besides, the composite z-score in [2] worked out at 0.619.

With `CC(C)CCC[C@@H](C)[C@H]1CC[C@@]2(C)C3=C(CC[C@]12C)[C@@]1(C)CC[C@H](OC(=O)c2ccccc2)C(C)(C)C1CC3` (stereo not given in full), the z-score in experiment [1] is 2.94 (inactive); in [3], -0.44 (inactive); in experiment [4] it was -0.47 (inactive); in experiment [5] it was -0.414 (inactive); in experiment [6] it was -1.26 (inactive); in [7] it was 1.64. For the same molecule, the z-score is -0.898 (inactive) in experiment [8]; 0.288 (inactive) in experiment [9]; 0.465 in experiment [10]; 0.667 in experiment [11]; 0.635 in experiment [12]; 0.771 in experiment [13]. The z-score in experiment [14] is 0.34; in experiment [15] it was 0.201; in experiment [16], 1.73; in experiment [17], 1.1 (inactive); in experiment [18] it was -0.671; in experiment [19] it was -2.12. In experiment [20], the z-score is 0.774 (inactive). Also, in [2], the composite z-score amounted to 0.0939.

As for `CN1C=C(C(=O)OCCS(C)(=O)=O)C(C(=O)OCCS(C)(=O)=O)=CC(c2ccc(CO)cc2)=CC1c1cccs1` (stereo not given), the z-score in experiment [1] was 0.248 (inactive); in [3], 9.6 (active); in experiment [4], 1.64 (inactive); in experiment [5], 0.298 (inactive); in experiment [6], 0.969 (inactive); in experiment [7], 0.0225. The z-score in experiment [8] was -0.937 (inactive); in experiment [9], -0.558 (inactive); in experiment [10], -1.98; in experiment [11], 0.574; in [12] it was -0.72; in experiment [13], 0.977. For the same molecule, the z-score in experiment [14] is -1.43; in [15] it was -1.1; in [16], -0.963; in experiment [17], -0.345 (inactive); in [18], -0.627; in [19], 0.0752. For the same molecule, the z-score in experiment [20] was 0.458 (inactive). In addition, the composite z-score in experiment [2] was 0.391.

Turning to `CCCCC=C[C@@H](NC(=O)c1ccccc1)c1ccccc1`, the z-score in [1] was -2.36 (inactive); in [3], 0.318 (inactive); in experiment [4], 0.279 (inactive); in [5] it was 0.893 (inactive); in experiment [6] it was 0.765 (inactive); in experiment [7] it was 0.442. In addition, the z-score is -0.474 (inactive) in experiment [8]; -2.77 (inactive) in experiment [9]; -2.28 in experiment [10]; -1.07 in experiment [11]; -0.417 in [12]; -1.02 in [13]. For the same molecule, the z-score in [14] is -0.842; in [15], -2.29; in experiment [16] it was 0.18; in experiment [17], -1.04 (inactive); in [18], 0.135; in experiment [19] it was -0.434. Also, in [20], the z-score was 0.962 (inactive). In addition, the composite z-score in experiment [2] turned out to be 0.0538.

Turning to `[N-]=[N+]=NCc1ccccc1[C@H]1OC(c2ccc(OCCCO)cc2)=N[C@@]1(Cc1ccccc1)C(=O)NCCN1CCOCC1`, the z-score in experiment [1] is 0.694 (inactive); in experiment [3], 28.1 (active); in experiment [4], 22.1 (active); in [5] it was 3.64 (inactive); in [6] it was 3.74 (inactive); in experiment [7], -0.281. Also, the z-score in [8] was 0.0323 (inactive); in experiment [9], 1.93 (inactive); in experiment [10], 1.58; in experiment [11], 0.526; in [12], 1.06; in experiment [13], 0.688. The z-score was -2.51 in experiment [14]; -1.2 in [15]; 1.51 in [16]; -0.0131 (inactive) in [17]; -0.815 in [18]; 0.45 in experiment [19]. Also, the z-score in [20] is 1.19 (inactive). For the same molecule, the composite z-score in experiment [2] was determined as 0.843.
